In PubChem BioAssay (NCATS):
Results filed as inconclusive are left out. Activity calls are given as the source filed them. Unless noted, calls follow the shape of the dose curve; as a rule, active = well fitted curve in the direction sought with a large enough effect; inconclusive = small, poorly fitted or top-dose-only effect, or another doubt; inactive = no such curve, though single readings can be large; an effect the other way counts as inactive or inconclusive.

Assays:
[1] = Cell Viability - SK-N-SH (AID 435; calls by dose curve;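 also: potency is read from the fitted curve at half-maximal effect; compound exposure lasted 40 h at 37 °C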); details: SK-N-SH neuroblastoma cell viability qHTS
How it was run: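 SK-N-SH neuroblastoma cells (1500/well) treated 40 h at 37 °C in complete medium; viability read as cellular ATP by CellTiter-Glo luminescence. Normalized to DMSO and 100 uM tamoxifen; AC50 from Hill fits of qHTS concentration-response.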

[2] = target: Mitogen-activated protein kinase 10 (Mus musculus) (UniProt Q61831); assay: JNK3 AlphaScreen Assay (AID 530; active = well fitted curve in either direction with a large enough effect, not every such curve was filed as active;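 also: kinase came from lysate of stimulated human HepG2 cells; signal reports phosphorylation of biotinylated GST-cJun 1-79 at Ser73 with 10 µM ATP; % is scaled to controls: 0 for no effect and ±100 for the full control effect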); details: JNK3 lysate, c-Jun phosphorylation; series mostly up to 57.1 µM
How it was run: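 Inhibitors reduce antibody binding to phosphorylated biotin-cJun, lowering AlphaScreen luminescence. Lysates from HepG2 cells pre-activated by IL-1beta plus TNF-alpha supplied JNK3; compounds were titrated.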

[3] = Cell Viability - SH-SY5Y (AID 544); details: SH-SY5Y neuroblastoma cell viability; viability change, negative = cytotoxic: at 92.2 µM (top of the series); also: nearly all actives have a fitted effect of over 55% in size
How it was run: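 SH-SY5Y human neuroblastoma cells (1500/well) incubated 5 h, then compound-treated 40 h at 37 °C in complete medium. Viability read as intracellular ATP by CellTiter-Glo luminescence after 20 min; AC50 from Hill-equation fits of qHTS concentration-response.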

[4] = Cell Viability - Mesenchymal (AID 546); details: mesenchymal cells viability, qHTS; series mostly up to 91.7 µM;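 also: cells exposed to compound for 40 hours before reading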
How it was run: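 Normal human renal glomerulus-derived kidney mesenchymal cells, 1000 per well in complete medium, were treated with compounds for 40 hr at 37 °C. Viability was read as intracellular ATP by CellTiter-Glo luminescence; AC50 values came from Hill-equation fits of qHTS concentration-response data.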

[5] = Cellular Toxicity (caspase-3) SHSY5Y (AID 657); details: SH-SY5Y caspase-3 activation, DMSO zero, 10 µM staurosporine = 100%; series mostly up to 91.7 µM
How it was run: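 SH-SY5Y human neuroblastoma cells, 1500/well, exposed to compound for 16 hours at 37 °C in complete medium. Caspase-3/7 activity read by Caspase-Glo luminescence after 1 hr at room temperature, normalized to DMSO and 10 uM staurosporine; AC50 from Hill fit.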

[6] = Cellular Toxicity (caspase-3) N2a (AID 665); details: N2a cells, luminescence, normalized: DMSO 0%, 10 µM staurosporine 100%; series mostly up to 92.2 µM;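 also: compound exposure lasted 16 h at 37 °C before readout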
How it was run: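 Mouse N2a neuroblastoma cells, 1500 per well, treated 16 h at 37 °C in complete medium; caspase-3/7 activity by Caspase-Glo luminescence after 1 h. Normalized to DMSO and 10 uM staurosporine; AC50 from Hill fits.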

[7] = MultiTox-Fluor Cytotoxicity Assay - LYMP1-002 - Live Cells (AID 955); details: LYMP1-002 lymphoblastoid live-cell protease fluorescence viability; series mostly up to 46.1 µM; also: % is scaled to controls: 0 for no effect and ±100 for the full control effect
How it was run: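 Human lymphoblastoid LYMP1-002 cells, 2500/well, treated 16 h at 37 C in complete medium. Live-cell protease activity via GF-AFC fluorescence (Ex/Em 405/510) after 60 min reagent incubation; AC50 from Hill fits.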

[8] = Cell Viability - LYMP2-009 (AID 968); details: LYMP2-009 lymphoblastoid cell viability; series mostly up to 92.2 µM;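 also: 0% = DMSO alone and the full-kill end = tetraoctylammonium bromide at 92 µM; nearly all actives have a fitted effect of over 55% in size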
[9] = Cell Viability - LYMP2-011 (AID 969); details: LYMP2-011 lymphoblastoid cells viability; series mostly up to 92.2 µM;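 also: cells exposed to compound for 24 hours; 0% = DMSO only and full inhibition = 92 µM tetraoctylammonium bromide; nearly all actives have a fitted effect of over 60% in size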
How it was run: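 2500 cells/well in complete medium, compound-treated 24 h at 37 C. Viability read as intracellular ATP by CellTiter-Glo luminescence after 30 min at room temperature. AC50 from Hill fits of qHTS concentration-response data.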

[10] = Cell Viability - LYMP2-025 (AID 976); details: LYMP2-025 lymphoblastoid cell viability; series mostly up to 92.2 µM;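 also: plate controls were DMSO only for no effect and tetraoctylammonium bromide control for full effect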
How it was run: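 Human lymphoblastoid LYMP2-025 cells, 2500/well, exposed 24 h at 37 C in complete medium in 1536-well qHTS. Viability as cellular ATP by CellTiter-Glo luminescence; AC50 from Hill fits of concentration-response data.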

[11] = Cell Viability - LYMP2-008 (AID 980); details: LYMP2-008 lymphoblastoid cell viability, qHTS; series mostly up to 92.2 µM; also: % is scaled to controls: 0 for no effect and ±100 for the full control effect; nearly all actives have a fitted effect of over 60% in size
How it was run: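 LYMP2-008 lymphoblastoid cells (2500/well) plated 5 h, then treated 24 h at 37 C in complete medium. Viability read as intracellular ATP by CellTiter-Glo luminescence after 30 min at room temperature; AC50 from Hill fits.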

[12] = Cell Viability - LYMP1-002 - Assay at 24 hr (AID 993); details: LYMP1-002 lymphoblastoid cells viability; series mostly up to 92.2 µM; also: % is scaled to controls: 0 for no effect and ±100 for the full control effect
How it was run: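 Human lymphoblastoid LYMP1-002 cells (2500/well) treated 24 h at 37 °C; viability as intracellular ATP by CellTiter-Glo luminescence. Tetraoctylammonium bromide as positive control; AC50 from Hill-equation fits of qHTS concentration-response.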

[13] = target: Peroxisome proliferator-activated receptor gamma (Homo sapiens) (UniProt P37231); assay: qHTS assay for small molecule agonists of peroxisome proliferator-activated receptor gamma signaling (AID 588536; active = well fitted curve in the direction sought with a large enough effect in the signal ratio, with a control signal flat, not every such curve was filed as active; the % refers to the signal ratio;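 also: 0% = DMSO basal wells and 100% = rosiglitazone at 2 µM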); details: HEK293 PPARg-UAS-bla, beta-lactamase ratio, 16 h, percent of rosiglitazone response, DMSO as zero; series mostly up to 76.7 µM
How it was run: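 PPAR-gamma-UAS-bla HEK293 cells in medium with 1% charcoal/dextran-treated FBS were exposed to compounds for 16 h at 37 C. Beta-lactamase activity was read with CCF4 substrate (405 nm excitation, 460/530 nm emission).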

[14] = target: Vitamin D3 receptor (Homo sapiens) (UniProt P11473); assay: qHTS assay for small molecule agonists of vitamin D receptor signaling (AID 588543; calls by dose curve;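 also: 0% = DMSO basal and 100% = reference agonist control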); details: HEK293T VDR-UAS-bla, beta-lactamase ratio, 16 h; series mostly up to 76.8 µM
How it was run: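 VDR-UAS-bla HEK293T cells, 2000/well, 2% charcoal-stripped FBS; compound titration 16 h at 37 C; CCF4 beta-lactamase ratio read. Normalized to 50 nM 1-alpha,25-dihydroxyvitamin D3 (100%) and DMSO; Hill fit gives EC50, efficacy.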

[15] = target: Retinoic acid receptor RXR-alpha (Homo sapiens) (UniProt P19793); assay: qHTS assay for small molecule antagonists of retinoid X receptor alpha signaling (AID 588546; active = well fitted inhibition curve with a large enough effect in the signal ratio, with a control signal flat, not every such curve was filed as active; the % refers to the signal ratio;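 also: cells stimulated with 9-cis-retinoic acid as agonist; % is scaled to controls: 0 for no effect and ±100 for the full control effect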); details: HEK293T RXRa-UAS-bla, beta-lactamase ratio, antagonist mode
How it was run: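 Beta-lactamase reporter inhibition, read as CCF4 fluorescence ratio (ex 405, em 460/530 nm) after 2 h at RT. HEK293T UAS-bla cells, 2500/well, were stimulated with 9-cis-RA at 500 or 100 nM final alongside test compound for 18 h at 37 C.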

[16] = target: Nuclear receptor subfamily 1 group I member 2 (Rattus norvegicus) (UniProt Q9R1A7); assay: qHTS assay for small molecule activators of the rat pregnane X receptor (rPXR) signaling pathway (AID 651751; call rule not given here; also: 0% is about no effect); details: rPXR reporter cells, luciferase (One-Glo), 24 h
[17] = Cell Viability - Renal Proximal Tubule (AID 545); details: renal proximal tubule cells viability; series mostly up to 91.7 µM; also: nearly all actives have a fitted effect of over 40% in size
How it was run: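 Rat renal proximal tubule primary cells, 1000/well, exposed to compounds for 40 hr at 37 °C in complete medium; cellular ATP read by CellTiter-Glo luminescence. AC50 from concentration-response fitted with standard Hill equation.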

[18] = Cell Viability - LYMP2-012 (AID 982); details: LYMP2-012 lymphoblastoid cell viability qHTS; series mostly up to 92.2 µM;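 also: cellular ATP by luciferase luminescence where a drop means cytotoxicity; cells exposed to compound for one day before reading; 0% = DMSO only and full loss = 92 µM tetraoctylammonium bromide; nearly all actives have a fitted effect of over 55% in size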
[19] = Cellular Toxicity (caspase-3) HepG2 (AID 654); details: HepG2 caspase-3 activation, luminescence, 0% = DMSO only, 100% = tamoxifen; series mostly up to 92.2 µM;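 also: cells exposed to compound for 16 hours before reading; 0% = DMSO alone and 100% = caspase signal from 100 µM tamoxifen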
How it was run: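 HepG2 cells (1500/well) were treated 16 h at 37 °C in complete medium, then caspase 3/7 activity was read by Caspase-Glo luminescence. Data were normalized to DMSO and 100 uM tamoxifen; AC50 came from Hill-equation fits of qHTS concentration-response.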

[20] = qHTS assay for environmental chemicals that activate the Aryl hydrocarbon Receptor (AhR) signaling pathway (AID 651777); details: 1A2-DRE human hepatoma cells, luciferase, 24 h; activation: hits give high values; also: % of control where 0% means no effect; nearly all actives have a fitted effect of over 15% in size
How it was run: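 AhR activation is scored as a rise in luciferase from a stable DRE–CYP1A2 promoter construct in human hepatoma cells. Treatment lasts 24 hr at 37 C; detection uses One-Glo after 30 min at room temperature.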

Chain of Nuclear receptor subfamily 1 group I member 2 (Rattus norvegicus) (Q9R1A7 whole entry, looked up): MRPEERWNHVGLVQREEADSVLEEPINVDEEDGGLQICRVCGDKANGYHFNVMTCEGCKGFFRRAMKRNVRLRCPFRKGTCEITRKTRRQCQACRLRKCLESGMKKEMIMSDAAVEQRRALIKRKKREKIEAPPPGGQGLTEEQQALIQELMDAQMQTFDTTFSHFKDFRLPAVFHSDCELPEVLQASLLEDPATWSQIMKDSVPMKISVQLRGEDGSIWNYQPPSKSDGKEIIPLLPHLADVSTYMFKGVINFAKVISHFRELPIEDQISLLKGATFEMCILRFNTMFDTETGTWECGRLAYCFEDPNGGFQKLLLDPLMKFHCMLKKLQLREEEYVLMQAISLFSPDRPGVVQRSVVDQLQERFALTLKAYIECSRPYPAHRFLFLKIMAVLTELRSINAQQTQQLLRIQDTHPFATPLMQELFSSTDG
Chain of Peroxisome proliferator-activated receptor gamma (Homo sapiens) (P37231 whole entry, looked up): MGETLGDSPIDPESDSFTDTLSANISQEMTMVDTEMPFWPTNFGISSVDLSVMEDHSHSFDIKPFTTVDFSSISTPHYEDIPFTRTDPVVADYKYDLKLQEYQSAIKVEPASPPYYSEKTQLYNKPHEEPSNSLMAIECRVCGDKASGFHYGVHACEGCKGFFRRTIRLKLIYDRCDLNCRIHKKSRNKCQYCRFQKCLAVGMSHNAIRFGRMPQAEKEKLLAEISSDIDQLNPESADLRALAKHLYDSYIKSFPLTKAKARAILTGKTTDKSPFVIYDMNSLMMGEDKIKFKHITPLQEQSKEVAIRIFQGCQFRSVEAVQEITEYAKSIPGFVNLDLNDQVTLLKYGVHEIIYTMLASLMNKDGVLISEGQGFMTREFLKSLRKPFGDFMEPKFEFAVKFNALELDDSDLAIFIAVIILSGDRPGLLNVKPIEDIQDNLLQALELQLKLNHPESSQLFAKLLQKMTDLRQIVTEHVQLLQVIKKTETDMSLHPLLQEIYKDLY
Chain of Vitamin D3 receptor (Homo sapiens) (P11473 whole entry, looked up): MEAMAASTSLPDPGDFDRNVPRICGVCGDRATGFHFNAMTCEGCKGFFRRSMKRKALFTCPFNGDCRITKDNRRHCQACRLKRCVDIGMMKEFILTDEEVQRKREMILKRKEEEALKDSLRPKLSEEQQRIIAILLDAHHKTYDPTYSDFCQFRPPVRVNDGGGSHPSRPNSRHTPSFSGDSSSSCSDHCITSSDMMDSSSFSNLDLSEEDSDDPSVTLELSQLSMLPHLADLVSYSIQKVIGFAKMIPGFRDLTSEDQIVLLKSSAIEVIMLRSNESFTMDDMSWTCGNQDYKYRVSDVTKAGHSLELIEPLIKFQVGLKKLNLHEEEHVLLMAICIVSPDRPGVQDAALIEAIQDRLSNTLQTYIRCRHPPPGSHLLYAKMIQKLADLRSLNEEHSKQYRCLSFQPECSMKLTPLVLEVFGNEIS
Chain of Retinoic acid receptor RXR-alpha (Homo sapiens) (P19793 whole entry, looked up): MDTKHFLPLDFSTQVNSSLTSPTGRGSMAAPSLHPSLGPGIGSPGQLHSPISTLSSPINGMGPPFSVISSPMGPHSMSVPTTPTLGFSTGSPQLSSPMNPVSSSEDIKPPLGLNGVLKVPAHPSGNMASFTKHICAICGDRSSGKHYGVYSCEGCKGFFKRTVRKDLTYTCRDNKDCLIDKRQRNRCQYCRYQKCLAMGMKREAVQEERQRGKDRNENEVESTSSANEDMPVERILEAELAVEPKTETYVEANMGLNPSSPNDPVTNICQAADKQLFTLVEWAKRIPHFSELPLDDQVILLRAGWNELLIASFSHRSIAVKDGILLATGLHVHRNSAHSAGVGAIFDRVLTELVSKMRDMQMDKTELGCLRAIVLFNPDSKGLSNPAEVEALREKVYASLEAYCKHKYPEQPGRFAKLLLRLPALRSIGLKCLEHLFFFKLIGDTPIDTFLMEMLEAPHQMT

[N-]=[N+]=[N-]
inactive: Potency [1] > 92 µM | Potency [2] | Potency [3] | Potency [4] | outcome [5] | outcome [6] | outcome [7] | Potency [8] | Potency [9] | Potency [10] | Potency [11] | Potency [12] | outcome [13] | outcome [14] | max response [15] 13.8% | max response [16] -8.68%

O=C(O)C(Br)Br
inactive: Potency [2] | outcome [17] | Potency [4] | outcome [5] | outcome [6] | outcome [7] | Potency [8] | Potency [10] | Potency [11] | Potency [18] | outcome [13] | max response [16] 1.77%

ClP(Cl)(Cl)(Cl)Cl
inactive: Potency [1] > 92 µM | Potency [2] | outcome [17] | Potency [4] | outcome [19] | outcome [5] | outcome [6] | Potency [9] | Potency [10] | Potency [11] | Potency [18] | Potency [12] | outcome [13] | outcome [14] | max response [15] -15.7% | activation [20] -0.379% | max response [16] 0.805%

CCCCC(CC)COC(=O)c1ccc(C(=O)OCC(CC)CCCC)c(C(=O)OCC(CC)CCCC)c1 (stereo not drawn)
inactive: Potency [1] > 92 µM | Potency [2] | Potency [3] | outcome [17] | Potency [4] | outcome [19] | outcome [5] | outcome [6] | outcome [7] | Potency [8] | Potency [9] | Potency [10] | Potency [11] | Potency [18] | Potency [12] | outcome [13] | outcome [14] | max response [15] 5.41% | activation [20] -0.0808% | max response [16] 0.711%

O=[N+]([O-])c1ccccc1CCl
inactive: Potency [3] | Potency [4] | outcome [19] | outcome [5] | outcome [6] | outcome [7] | Potency [10] | Potency [18] | Potency [12] | outcome [13] | outcome [14] | activation [20] -0.0678% | max response [16] 5.58%
